Measured values published in PubChem BioAssay (NCI).
This is part of a sample that, as a whole, favours compounds with a hit. Of some 83,000 tested, about 20% had one in any assay.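 Results are percent growth after 48 hours of single-concentration exposure. 100 means growth as in untreated cells, lower positive values show inhibition; negative values down to -100 show cell death.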 Active and inactive are the calls of the source. The calls were made as follows: active = growth percent below 10; inactive = the rest.

How the values were obtained:
Assay in all cases: NCI-60 one-dose screen, 48 h (100 = growth as untreated, 0 = no growth, -100 = all killed)
Conditions in all cases: 10 µM unless noted
DU-145 prostate = tested on: DU-145 prostate
K-562 leukemia = tested on: K-562 leukemia
MALME-3M melanoma = tested on: MALME-3M melanoma
MDA-MB-231 breast = tested on: MDA-MB-231 breast
RXF 393 renal = tested on: RXF 393 renal
SF-268 CNS = tested on: SF-268 CNS
SF-295 CNS = tested on: SF-295 CNS
SF-539 CNS = tested on: SF-539 CNS
UACC-257 melanoma = tested on: UACC-257 melanoma
M14 melanoma = tested on: M14 melanoma
HCT-15 colon = tested on: HCT-15 colon
HT29 colon = tested on: HT29 colon
SNB-19 CNS = tested on: SNB-19 CNS
U251 CNS = tested on: U251 CNS
PC-3 prostate = tested on: PC-3 prostate
SK-MEL-5 melanoma = tested on: SK-MEL-5 melanoma
UACC-62 melanoma = tested on: UACC-62 melanoma
LOX IMVI melanoma = tested on: LOX IMVI melanoma
SK-MEL-28 melanoma = tested on: SK-MEL-28 melanoma

Measured: growth

O=[N+]([O-])c1cccc(-c2nc3sccn3c2-c2ccnc(NCCNS(=O)(=O)c3ccc(C(F)(F)F)cc3)n2)c1
inactive: DU-145 prostate 48.5% | K-562 leukemia 21.8% | MALME-3M melanoma 41.1% | MDA-MB-231 breast 60.2% | RXF 393 renal 56% | SF-268 CNS 39.8% | SF-295 CNS 37.4% | SF-539 CNS 74.5% | UACC-257 melanoma 49.1% | M14 melanoma 37.8% | HCT-15 colon 26.7% | HT29 colon 40% | SNB-19 CNS 61.4% | U251 CNS 51.4% | PC-3 prostate 17% | UACC-62 melanoma 13.2% | LOX IMVI melanoma 30.4% | SK-MEL-28 melanoma 58.8%
active: SK-MEL-5 melanoma -14%

COc1cc(/C=C2\CN(C(=O)CCN3CCC(=NO)CC3)C/C(=C\c3cc(OC)c(OC)c(OC)c3)C2=O)cc(OC)c1OC
active: DU-145 prostate -94% | K-562 leukemia 6.55% | MALME-3M melanoma -50.4% | MDA-MB-231 breast -73.5% | RXF 393 renal -85.1% | SF-268 CNS -73% | SF-295 CNS -75.4% | SF-539 CNS -60.5% | UACC-257 melanoma -16.9% | M14 melanoma -46.6% | HCT-15 colon -54.7% | HT29 colon -70% | SNB-19 CNS -90.1% | U251 CNS -68.6% | PC-3 prostate -54.3% | SK-MEL-5 melanoma -61.2% | UACC-62 melanoma -70.7% | LOX IMVI melanoma -85.2% | SK-MEL-28 melanoma -76.7%

Nc1c(C(=O)Nc2cccc3c2OCCO3)sc2nc3c(cc12)CN(Cc1ccccc1)CC3
inactive: DU-145 prostate 86% | K-562 leukemia 20.1% | MALME-3M melanoma 68.1% | MDA-MB-231 breast 66.4% | RXF 393 renal 71.8% | SF-268 CNS 74.2% | SF-295 CNS 39.7% | SF-539 CNS 65.2% | UACC-257 melanoma 83% | M14 melanoma 54.6% | HCT-15 colon 42.5% | HT29 colon 35.3% | SNB-19 CNS 60.4% | U251 CNS 56.9% | PC-3 prostate 55.1% | SK-MEL-5 melanoma 60.8% | UACC-62 melanoma 49.3% | LOX IMVI melanoma 53.2% | SK-MEL-28 melanoma 75.4%

C=C1CC2(OC1=O)C(=O)Nc1ccccc12 (centres undefined)
inactive: DU-145 prostate 43% | K-562 leukemia 21.8% | MALME-3M melanoma 12.4% | MDA-MB-231 breast 65.6% | SF-268 CNS 98% | SF-295 CNS 96% | SF-539 CNS 47.3% | UACC-257 melanoma 71.9% | M14 melanoma 59.1% | HCT-15 colon 23% | HT29 colon 42.7% | SNB-19 CNS 88.3% | U251 CNS 91.2% | PC-3 prostate 73.6% | SK-MEL-5 melanoma 81.2% | UACC-62 melanoma 72.9% | LOX IMVI melanoma 35.3% | SK-MEL-28 melanoma 63.8%
active: RXF 393 renal -13.3%

COc1cc2c(=O)n(CC3CCCCC3)c3c4cc[nH]c4ncc3c2cc1OC
inactive: DU-145 prostate 50.3% | MALME-3M melanoma 65.9% | MDA-MB-231 breast 25.5% | SF-268 CNS 28.8% | SF-295 CNS 42.9% | UACC-257 melanoma 84.9% | M14 melanoma 49.2% | HCT-15 colon 32.1% | HT29 colon 32% | SNB-19 CNS 57.5% | U251 CNS 30.3% | PC-3 prostate 43.4% | SK-MEL-5 melanoma 39.3% | UACC-62 melanoma 74.4% | LOX IMVI melanoma 12.3% | SK-MEL-28 melanoma 77.8%
active: K-562 leukemia 5.36% | RXF 393 renal -4.27% | SF-539 CNS -7.56%

COc1cccc(-c2nc3sccn3c2-c2ccnc(NCCCNS(=O)(=O)c3ccc(Cl)cc3)c2)c1
inactive: DU-145 prostate 51.3% | K-562 leukemia 29.4% | MALME-3M melanoma 74.1% | MDA-MB-231 breast 59.5% | RXF 393 renal 65.3% | SF-268 CNS 44.2% | SF-295 CNS 42.7% | SF-539 CNS 66.7% | UACC-257 melanoma 59.4% | M14 melanoma 41.1% | HCT-15 colon 37.8% | HT29 colon 42.6% | SNB-19 CNS 69.4% | U251 CNS 63.5% | PC-3 prostate 26.2% | LOX IMVI melanoma 39.2% | SK-MEL-28 melanoma 69.6%
active: SK-MEL-5 melanoma 1.31%

O=C1CCc2c(sc3[nH]c(=S)n(Cc4ccccc4)c(=O)c23)C1
inactive: DU-145 prostate 64.1% | K-562 leukemia 11.5% | MALME-3M melanoma 69% | MDA-MB-231 breast 16.5% | RXF 393 renal 20.8% | SF-268 CNS 19.4% | UACC-257 melanoma 29.1% | M14 melanoma 18.9% | HT29 colon 79.6% | SNB-19 CNS 11.8% | PC-3 prostate 13.9% | SK-MEL-28 melanoma 25%
active: SF-295 CNS -13.9% | SF-539 CNS -12.6% | HCT-15 colon 7.5% | U251 CNS 8.09% | SK-MEL-5 melanoma -75.6% | UACC-62 melanoma 8.72%

C/C(=C(/c1ccc(O)cc1)c1ccc(Cl)cc1)c1ccccc1
active: DU-145 prostate -75.2% | K-562 leukemia -1.81% | MALME-3M melanoma -94.6% | MDA-MB-231 breast -83.3% | RXF 393 renal -79.3% | SF-268 CNS -83.4% | SF-295 CNS -95.1% | SF-539 CNS -96% | UACC-257 melanoma -74.6% | M14 melanoma -78.1% | HCT-15 colon -81.9% | HT29 colon -66.6% | SNB-19 CNS -86.2% | U251 CNS -94.6% | PC-3 prostate -74.6% | SK-MEL-5 melanoma -98.9% | UACC-62 melanoma -94.5% | LOX IMVI melanoma -95.7% | SK-MEL-28 melanoma -96.3%

C=C1C(=O)O[C@H]2[C@H]1CC/C(Cn1cc(Cn3ccc4cc(Cl)ccc43)nn1)=C\CC[C@@]1(C)O[C@@H]21
inactive: SF-268 CNS 18.4% | SF-295 CNS 73.5% | UACC-257 melanoma 28.8% | SNB-19 CNS 53.5% | U251 CNS 28.9% | SK-MEL-5 melanoma 46.9%
active: DU-145 prostate 4.94% | K-562 leukemia -29.2% | MALME-3M melanoma -67.1% | MDA-MB-231 breast -51.8% | RXF 393 renal -72.2% | SF-539 CNS -88.6% | M14 melanoma -4.18% | HCT-15 colon -47.1% | HT29 colon -43.3% | PC-3 prostate 6.92% | LOX IMVI melanoma -89.5% | SK-MEL-28 melanoma -13.3%

Nc1c(C(=O)Nc2cccc3c2OCCO3)sc2nc3c(cc12)C(=O)CCC3
active: RXF 393 renal -18.5% | SF-539 CNS -26.3%
inactive: DU-145 prostate 22.2% | K-562 leukemia 13.7% | MALME-3M melanoma 56.8% | MDA-MB-231 breast 14.7% | SF-268 CNS 60.7% | SF-295 CNS 21.9% | UACC-257 melanoma 90.6% | M14 melanoma 33.6% | HCT-15 colon 30.1% | HT29 colon 13.5% | SNB-19 CNS 33.3% | U251 CNS 33% | PC-3 prostate 33.9% | SK-MEL-5 melanoma 24% | UACC-62 melanoma 23.5% | LOX IMVI melanoma 41.8% | SK-MEL-28 melanoma 60%

O=C(Nc1nc(-c2ccccc2)cc(-c2ccc(Cl)cc2)n1)c1ccncc1
inactive: DU-145 prostate 103% | K-562 leukemia 93.5% | MALME-3M melanoma 99.3% | MDA-MB-231 breast 94.8% | RXF 393 renal 85.7% | SF-268 CNS 94.5% | SF-295 CNS 100% | SF-539 CNS 102% | UACC-257 melanoma 104% | M14 melanoma 104% | HCT-15 colon 104% | HT29 colon 96.8% | SNB-19 CNS 90.3% | U251 CNS 93% | PC-3 prostate 91.4% | SK-MEL-5 melanoma 102% | UACC-62 melanoma 86.9% | LOX IMVI melanoma 91.7% | SK-MEL-28 melanoma 115%

CCCCCCCCCC(=O)Oc1ccc(/C(=C(/C)Cc2cccc(OC)c2)c2ccc(OCCN(C)C)cc2)cc1
inactive: DU-145 prostate 108% | K-562 leukemia 100% | MALME-3M melanoma 115% | MDA-MB-231 breast 105% | RXF 393 renal 115% | SF-268 CNS 100% | SF-295 CNS 107% | SF-539 CNS 103% | UACC-257 melanoma 110% | M14 melanoma 105% | HCT-15 colon 105% | HT29 colon 109% | SNB-19 CNS 109% | U251 CNS 110% | PC-3 prostate 110% | SK-MEL-5 melanoma 107% | UACC-62 melanoma 97.8% | LOX IMVI melanoma 102% | SK-MEL-28 melanoma 114%

COCCOC(=O)C1=C(C)NC(=S)NC1c1ccc2c(c1)OCO2 (centres undefined)
inactive: DU-145 prostate 108% | K-562 leukemia 91.8% | MALME-3M melanoma 108% | MDA-MB-231 breast 105% | RXF 393 renal 101% | SF-268 CNS 97.4% | SF-295 CNS 105% | SF-539 CNS 99.2% | UACC-257 melanoma 90.2% | M14 melanoma 104% | HCT-15 colon 102% | HT29 colon 96.7% | SNB-19 CNS 100% | U251 CNS 104% | PC-3 prostate 95.7% | SK-MEL-5 melanoma 97.6% | UACC-62 melanoma 102% | SK-MEL-28 melanoma 114%

Cc1nc2sc(C(=O)Nc3cccc4c3OCCO4)c(N)c2cc1C(C)O (centres undefined)
inactive: DU-145 prostate 47.7% | K-562 leukemia 13.3% | MALME-3M melanoma 47.1% | MDA-MB-231 breast 39.9% | SF-268 CNS 49.9% | SF-295 CNS 10.9% | UACC-257 melanoma 55.7% | M14 melanoma 37.5% | HCT-15 colon 21.4% | SNB-19 CNS 34.3% | U251 CNS 28.7% | PC-3 prostate 32.6% | SK-MEL-5 melanoma 29.7% | UACC-62 melanoma 22% | LOX IMVI melanoma 33% | SK-MEL-28 melanoma 66.6%
active: RXF 393 renal -5.15% | SF-539 CNS 4.07% | HT29 colon 3.68%

O=[N+]([O-])c1cccc(-c2nc3sccn3c2-c2ccnc(NCCCNS(=O)(=O)c3ccc(Br)cc3)n2)c1
inactive: DU-145 prostate 58.9% | K-562 leukemia 31.7% | MALME-3M melanoma 59.9% | MDA-MB-231 breast 67.3% | RXF 393 renal 81.3% | SF-268 CNS 56.6% | SF-295 CNS 48.2% | SF-539 CNS 90.3% | UACC-257 melanoma 61.1% | M14 melanoma 45.8% | HCT-15 colon 34.1% | HT29 colon 57.1% | SNB-19 CNS 87.4% | U251 CNS 83.8% | PC-3 prostate 24.5% | LOX IMVI melanoma 38.4% | SK-MEL-28 melanoma 76.9%
active: SK-MEL-5 melanoma -15.6% | UACC-62 melanoma 2.78%

COc1ccc(/C=C2\CN(C(=O)CCN3CCC(=NO)CC3)C/C(=C\c3ccc(OC)cc3)C2=O)cc1
inactive: DU-145 prostate 22.6% | SF-268 CNS 13.3% | UACC-257 melanoma 22.9% | PC-3 prostate 12.1%
active: K-562 leukemia 4.21% | MALME-3M melanoma -40.9% | MDA-MB-231 breast -57.9% | RXF 393 renal -81.2% | SF-295 CNS 8.38% | SF-539 CNS -25.5% | M14 melanoma 7.58% | HCT-15 colon -12.8% | HT29 colon -48.2% | SNB-19 CNS 8.36% | U251 CNS -46.2% | SK-MEL-5 melanoma -55.7% | LOX IMVI melanoma -91.8% | SK-MEL-28 melanoma -30.5%
